According to PubChem BioAssay:
Some of the results follow. Activity calls are given as the source filed them. Rule as the data show it, unless noted: active = activation above about 33%; inactive = the rest.

Key:
[1] = PERK-eIF2a-CHOP pathway stimulators, retested – cell-based, CHO-CHOP luciferase reporter, single concentration, confirmation (AID 463112); conditions: CHO-CHOP cells, CHOP-luciferase reporter luminescence; at 10 µM; stronger effect = higher value; percent of tunicamycin response, DMSO as zero;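 also: 0% = DMSO wells and 100% = tunicamycin 10 µg/mL wells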
[2] = Brca1-Bard1 BiLC signal decrease – luminescence, single concentration, counter-screen for Mdm2/MdmX interaction inhibitor project, confirmation (AID 504668; call rule not given here); conditions: Brca1/Bard1 bimolecular luciferase complementation counterscreen, at 8 µM, stronger effect = higher value
[3] = biological target: Protein Mdm4 (Homo sapiens) + E3 ubiquitin-protein ligase Mdm2 (Homo sapiens) (UniProt O15151+Q00987); test: human Mdm2/MdmX binding disruption – cell-based, luminescence, single concentration, set 2, confirmation (AID 504601;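 active = mean inhibition of the luminescence signal across two replicates at or above 26 percent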); conditions: SaOS-2 split-luciferase Mdm2/MdmX complementation, at 8 µM, stronger effect = higher value
[4] = inhibition of PEG-3 promoter luciferase signal – cell-based, HeLa, luciferase reporter, single concentration, confirmation (AID 602417;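 active = at 20 µM dose, 40% or more inhibition averaged across four replicates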); conditions: HeLa PEG-Prom luciferase reporter, luminescence, overnight; at 20 µM; stronger effect = higher value
[5] = NF-kB reporter suppression in CF airway cells – cell-based, GFP fluorescence, single concentration, confirmation (AID 602472; in the data active = inhibition above about 40%;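 also: stimulus PAF is a Pseudomonas aeruginosa filtrate and not platelet activating factor; plate controls were DMSO wells with stimulus for no effect and unstimulated DMSO wells for full effect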); conditions: KKLEB CF airway cells, PAF-induced NF-kB-GFP fluorescence, overnight; at 5 µM; stronger effect = higher value
[6] = HIF-2a driven luciferase blockers, single dose – luminescence, 786-0 RCC cells, confirmation (AID 651580;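 active = mean inhibition across four replicates of at least 40 percent at the single tested concentration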); conditions: HIF-2a luciferase reporter luminescence, overnight, at 18.8 µM, stronger effect = higher value
[7] = HIF-1a luciferase reporter signal reduction – MiaPaCa-2 cells, single concentration, counter-screen for HIF-2a inhibitor project, confirmation (AID 651589;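 active = mean inhibition of the reporter signal across four replicates at the single tested dose of 50% or more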); conditions: MiaPaCa-2 HIF-1a luciferase reporter, desferoxamine, overnight; at 18.8 µM; stronger effect = higher value
PEG-3 [8] = biological target: PEG-3 (UniProt Q6IN02); test: inhibition of PEG-3 promoter-driven reporter – cell-based, HeLa, luciferase, CREF/GAPDH counter-screen panel, dose response (AID 624167); conditions: CREF/GAPDH counter-screens; HeLa PEG-Prom luciferase reporter, overnight, run 1, dose range 1, at 100 µM (top of the series) unless noted
PEG-3 [9] = biological target: PEG-3 (UniProt Q6IN02); test: as above; conditions: CREF/GAPDH counter-screens; HeLa PEG-Prom luciferase reporter, overnight, run 2, dose range 1, at 100 µM (top of the series) unless noted
Rat fibroblasts (CREF) [10] = test: as above; conditions: CREF/GAPDH counter-screens; run 1, dose range 1, at 100 µM (top of the series)
Rat fibroblasts (CREF) [11] = test: as above; conditions: CREF/GAPDH counter-screens; run 2, dose range 1, at 100 µM (top of the series)
[12] = biological target: Sentrin-specific protease 8 (Homo sapiens) (UniProt Q96LD8); test: human SENP8 peptidase blockers, hit retest – biochemical, luminescence, single concentration, confirmation (AID 488912;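 active = mean inhibition across replicates above about 50%, limit read from the data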); conditions: Recombinant SENP8, Z-RLRGG-aminoluciferin luminescence, 60 min; at 12.5 µM; stronger effect = higher value
[13] = biological target: Sentrin-specific protease 6 (Homo sapiens) (UniProt Q9GZR1); test: inhibition of human SENP6 catalytic domain – biochemical, luminescence, single concentration, confirmation (AID 488915;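 active = mean inhibition above about 50% in the one-dose retest, limit read from the data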); conditions: recombinant SENP6, Z-RLRGG-aminoluciferin luminescence; at 12.5 µM; stronger effect = higher value
[14] = biological target: Sentrin-specific protease 7 (Homo sapiens) (UniProt Q9BQF6); test: human SENP7 peptidase blockers, hit retest – biochemical, luminescence, single concentration, confirmation (AID 488917;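 active = mean inhibition above about 50% in the one-dose retest, limit read from the data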); conditions: recombinant SENP7, Z-RLRGG-aminoluciferin luminescence, 40 min; at 12.5 µM; stronger effect = higher value
Caspase-3 (Homo sapiens) = Caspase-3 (Homo sapiens) (UniProt P42574); test: human caspase-3 activity blockade, out-of-family – biochemical, single concentration, selectivity assay for SENP inhibitor project, confirmation (AID 488918;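 active = mean inhibition above about 50%, limit read from the data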;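 also: plate controls were enzyme with DMSO for no effect and wells without caspase-3 for full effect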); conditions: purified caspase-3, Z-DEVD-aminoluciferin luminescence, 60 min; at 12.5 µM; stronger effect = higher value
[15] = Ultra-Glo luciferase signal interference – biochemical, single concentration, SENP8 reaction pre-completed, artefact control for SENP inhibitor project, confirmation (AID 488919;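 active = mean inhibition above about 50% when retested at one dose, limit read from the data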;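 also: plate controls were DMSO wells with completed reaction for no effect and substrate without enzyme for full effect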); conditions: Pre-incubated SENP8/Z-RLRGG-aminoluciferin, luciferase luminescence interference; at 12.5 µM; stronger effect = higher value

Chain of Sentrin-specific protease 6 (Homo sapiens) (Q9GZR1 628-1112 limits assumed): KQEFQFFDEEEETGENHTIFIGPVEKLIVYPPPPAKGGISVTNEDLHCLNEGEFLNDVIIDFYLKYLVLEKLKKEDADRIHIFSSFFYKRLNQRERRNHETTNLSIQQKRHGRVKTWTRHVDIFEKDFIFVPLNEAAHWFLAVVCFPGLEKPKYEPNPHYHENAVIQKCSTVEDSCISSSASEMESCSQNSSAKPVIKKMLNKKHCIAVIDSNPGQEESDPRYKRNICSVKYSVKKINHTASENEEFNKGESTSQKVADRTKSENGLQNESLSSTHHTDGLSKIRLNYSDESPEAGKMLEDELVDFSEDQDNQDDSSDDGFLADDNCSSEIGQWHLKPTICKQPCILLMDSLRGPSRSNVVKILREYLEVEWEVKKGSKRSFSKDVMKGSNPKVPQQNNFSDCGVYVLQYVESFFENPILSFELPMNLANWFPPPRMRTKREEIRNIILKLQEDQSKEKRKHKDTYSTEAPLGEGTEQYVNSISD
Chain of Sentrin-specific protease 7 (Homo sapiens) (Q9BQF6 706-1050 limits assumed): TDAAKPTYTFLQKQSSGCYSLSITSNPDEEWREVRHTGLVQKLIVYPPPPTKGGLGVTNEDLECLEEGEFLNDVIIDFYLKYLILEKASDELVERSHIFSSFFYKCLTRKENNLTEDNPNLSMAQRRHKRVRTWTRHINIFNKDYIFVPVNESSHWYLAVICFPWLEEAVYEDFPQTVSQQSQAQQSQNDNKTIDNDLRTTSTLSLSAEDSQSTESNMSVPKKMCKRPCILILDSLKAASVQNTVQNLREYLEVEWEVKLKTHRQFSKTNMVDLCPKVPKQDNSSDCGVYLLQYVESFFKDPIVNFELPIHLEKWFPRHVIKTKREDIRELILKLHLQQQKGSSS
Chain of PEG-3 (Q6IN02 whole entry, looked up): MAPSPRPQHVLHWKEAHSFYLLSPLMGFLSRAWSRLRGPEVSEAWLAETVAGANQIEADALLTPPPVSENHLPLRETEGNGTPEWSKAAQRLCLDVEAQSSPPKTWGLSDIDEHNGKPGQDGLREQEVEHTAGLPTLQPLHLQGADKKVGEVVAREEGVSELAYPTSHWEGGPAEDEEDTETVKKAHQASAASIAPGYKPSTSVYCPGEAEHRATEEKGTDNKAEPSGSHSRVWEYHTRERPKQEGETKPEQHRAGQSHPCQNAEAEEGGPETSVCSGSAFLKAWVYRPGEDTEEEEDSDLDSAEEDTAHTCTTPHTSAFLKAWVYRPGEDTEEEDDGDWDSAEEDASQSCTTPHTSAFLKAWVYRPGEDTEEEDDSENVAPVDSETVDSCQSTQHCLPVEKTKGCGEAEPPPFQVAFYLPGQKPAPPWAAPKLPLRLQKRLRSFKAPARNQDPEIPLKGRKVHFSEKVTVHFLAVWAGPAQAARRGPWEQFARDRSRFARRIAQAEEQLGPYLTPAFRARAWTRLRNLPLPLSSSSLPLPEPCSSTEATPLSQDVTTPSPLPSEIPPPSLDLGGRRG
Chain of Sentrin-specific protease 8 (Homo sapiens) (Q96LD8 whole entry, looked up, the tested form may be a part): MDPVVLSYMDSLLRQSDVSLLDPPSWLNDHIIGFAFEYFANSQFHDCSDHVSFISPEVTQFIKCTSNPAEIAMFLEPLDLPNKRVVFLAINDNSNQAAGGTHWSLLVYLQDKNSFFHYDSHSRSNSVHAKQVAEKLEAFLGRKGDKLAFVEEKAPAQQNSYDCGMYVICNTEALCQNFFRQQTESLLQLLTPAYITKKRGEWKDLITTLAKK
Chain of Caspase-3 (Homo sapiens) (P42574 28-227 limits assumed): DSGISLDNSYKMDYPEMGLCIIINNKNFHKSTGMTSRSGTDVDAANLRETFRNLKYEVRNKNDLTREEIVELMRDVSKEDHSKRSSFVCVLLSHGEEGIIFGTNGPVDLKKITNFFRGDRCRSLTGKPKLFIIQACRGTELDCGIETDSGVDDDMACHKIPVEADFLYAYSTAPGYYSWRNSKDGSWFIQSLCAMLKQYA
Chain of Protein Mdm4 (Homo sapiens) + E3 ubiquitin-protein ligase Mdm2 (Homo sapiens) (O15151 whole entry, looked up): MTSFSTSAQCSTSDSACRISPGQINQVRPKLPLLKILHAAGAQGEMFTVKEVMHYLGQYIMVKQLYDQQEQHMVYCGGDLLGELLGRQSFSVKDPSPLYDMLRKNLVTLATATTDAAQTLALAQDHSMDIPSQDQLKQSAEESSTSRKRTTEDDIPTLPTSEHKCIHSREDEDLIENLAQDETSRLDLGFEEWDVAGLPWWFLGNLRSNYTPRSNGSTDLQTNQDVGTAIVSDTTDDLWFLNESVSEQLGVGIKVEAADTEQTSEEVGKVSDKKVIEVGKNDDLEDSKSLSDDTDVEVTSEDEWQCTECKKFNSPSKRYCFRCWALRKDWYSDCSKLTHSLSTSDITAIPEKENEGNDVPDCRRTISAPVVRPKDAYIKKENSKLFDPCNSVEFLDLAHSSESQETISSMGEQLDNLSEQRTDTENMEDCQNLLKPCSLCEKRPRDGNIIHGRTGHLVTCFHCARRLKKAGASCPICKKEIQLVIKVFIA
Chain of Protein Mdm4 (Homo sapiens) + E3 ubiquitin-protein ligase Mdm2 (Homo sapiens) (Q00987 whole entry, looked up): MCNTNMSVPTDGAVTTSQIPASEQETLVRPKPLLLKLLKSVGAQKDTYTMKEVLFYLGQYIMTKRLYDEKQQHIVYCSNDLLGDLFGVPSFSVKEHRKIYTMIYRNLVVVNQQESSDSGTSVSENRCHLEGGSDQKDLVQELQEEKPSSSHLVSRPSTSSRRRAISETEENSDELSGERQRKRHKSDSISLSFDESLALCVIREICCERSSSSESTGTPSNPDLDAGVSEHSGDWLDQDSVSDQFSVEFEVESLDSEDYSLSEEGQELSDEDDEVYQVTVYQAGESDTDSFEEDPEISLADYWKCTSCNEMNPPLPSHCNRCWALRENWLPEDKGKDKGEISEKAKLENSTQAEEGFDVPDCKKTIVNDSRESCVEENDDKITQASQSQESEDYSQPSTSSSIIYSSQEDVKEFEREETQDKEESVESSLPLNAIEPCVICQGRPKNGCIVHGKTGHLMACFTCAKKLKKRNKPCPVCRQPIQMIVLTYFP

Structure (SMILES): COc1ccc(-c2cc(C(F)(F)F)nc(S(C)(=O)=O)n2)cc1OC
- activation [1]: 210% (active)
- inhibition [2]: 24.3% (active)

Structure (SMILES): CC(=O)/C(=N\Nc1ccc(Cl)cc1Cl)Sc1cccc2cccnc12
- activation [1]: 184% (active)

Structure (SMILES): Cc1ccc(Oc2nc(-c3ccccn3)nc3ccccc23)cc1
- activation [1]: 1.5% (inactive)

Structure (SMILES): O=C(CN1CCN(S(=O)(=O)c2cc(Cl)ccc2Cl)CC1)c1ccc(O)c(O)c1
- activation [1]: 21.2% (inactive)

Structure (SMILES): COC(=O)c1ccc(C(=O)Nc2cc(Cl)ccc2Cl)cc1NC(=O)c1ccccc1C
- activation [1]: 10.6% (inactive)

Structure (SMILES): CCOc1ccc(N2C(=O)CC(N(O)c3ccccc3)C2=O)cc1 (stereo not given)
- activation [1]: 186% (active)

Structure (SMILES): CCOC(=O)/C=c1\s/c(=C\c2ccc(C#N)cc2)c(=O)n1CC(=O)Nc1cccc(C)c1C
- activation [1]: 1.05% (inactive)

Structure (SMILES): Cc1cccc(CS(=O)(=O)c2ncc(Cl)c(C(=O)Nc3ccc(F)cc3)n2)c1
- activation [1]: 88.1% (active)
- inhibition [3]: 103% (active)
- inhibition [4]: 95.7% (active)
- inhibition [5]: 44% (active)
- inhibition [6]: 99.3% (active)
- inhibition [7]: 86.8% (active)
- inhibition (PEG-3 [8]): 99.1%
- inhibition (PEG-3 [9]): 98.3%
- inhibition (Rat fibroblasts (CREF) [10]): 100%
- inhibition (Rat fibroblasts (CREF) [11]): 96.3%

Structure (SMILES): Cc1ccc(-c2nnc(-c3ccc(NC(=O)c4cccs4)cc3)o2)cc1
- activation [1]: 134% (active)

Structure (SMILES): COCCNc1nc(-n2nc(C)cc2C)nc2sc3c(c12)CCCC3
- activation [1]: 8.5% (inactive)

Structure (SMILES): CCCc1cc(=O)oc2c(C)c(OCC(=O)Nc3ccccn3)ccc12
- inhibition [12]: 18.2% (inactive)
- inhibition [13]: 14.4% (inactive)
- inhibition [14]: 23.3% (inactive)
- inhibition (Caspase-3 (Homo sapiens)): 39.2% (inactive)
- inhibition [15]: 11.8% (inactive)

Structure (SMILES): COCn1c(COc2ccccc2)nc2ccccc21
- inhibition [12]: 39.7% (inactive)
- inhibition [13]: 39.5% (inactive)
- inhibition [14]: 76.4% (active)
- inhibition (Caspase-3 (Homo sapiens)): 74.2% (active)
- inhibition [15]: 56% (active)
